# In ChEMBL document CHEMBL3988442, “University of Dundee, Small-Polar-MMV Screening Library” (2021):
# For some of these results: Results with a measured potency or affinity are listed apart.
# Experiments:
# Design in all cases: scale not given: direction of the effect not stated beside the values
# [1] = molecular target: Protein translocase subunit SecA (Escherichia coli (strain K12)) (UniProt P10408); test: Assay to Identify E. coli SecA ATPase Inhibitors; assay type: functional; settings: 30 µM
# Chain of Protein translocase subunit SecA (Escherichia coli (strain K12)) (P10408 whole entry): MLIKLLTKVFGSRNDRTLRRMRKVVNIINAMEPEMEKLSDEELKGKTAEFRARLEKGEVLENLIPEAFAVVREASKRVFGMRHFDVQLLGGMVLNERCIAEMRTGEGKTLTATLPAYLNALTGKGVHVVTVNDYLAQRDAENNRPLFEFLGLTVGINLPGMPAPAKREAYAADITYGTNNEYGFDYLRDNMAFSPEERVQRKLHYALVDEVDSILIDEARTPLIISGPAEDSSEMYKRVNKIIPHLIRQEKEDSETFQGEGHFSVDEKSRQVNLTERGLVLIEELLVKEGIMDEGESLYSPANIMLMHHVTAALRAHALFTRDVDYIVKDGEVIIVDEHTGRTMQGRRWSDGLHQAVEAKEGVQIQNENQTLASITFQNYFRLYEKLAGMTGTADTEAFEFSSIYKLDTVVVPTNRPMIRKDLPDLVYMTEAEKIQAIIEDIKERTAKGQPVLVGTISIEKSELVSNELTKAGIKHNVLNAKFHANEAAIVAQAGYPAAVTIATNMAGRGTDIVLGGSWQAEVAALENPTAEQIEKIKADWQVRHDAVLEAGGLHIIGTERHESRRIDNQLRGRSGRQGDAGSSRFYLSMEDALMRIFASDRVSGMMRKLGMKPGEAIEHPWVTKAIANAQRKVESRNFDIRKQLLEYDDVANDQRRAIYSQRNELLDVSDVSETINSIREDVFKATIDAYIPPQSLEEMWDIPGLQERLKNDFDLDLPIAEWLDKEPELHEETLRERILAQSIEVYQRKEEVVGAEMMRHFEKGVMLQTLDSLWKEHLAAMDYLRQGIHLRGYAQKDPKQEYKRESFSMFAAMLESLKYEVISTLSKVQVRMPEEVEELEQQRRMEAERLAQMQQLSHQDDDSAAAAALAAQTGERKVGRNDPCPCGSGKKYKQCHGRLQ
# [2] = molecular target: T1, Ubiquitin-activating enzyme e1, putative (Leishmania donovani (strain BPK282A1)) (UniProt E9BSI1); test: Leishmania donovani Ubiquitin Activating Enzyme (LdE1); assay type: functional; settings: 30 µM
# T1 sequence (whole entry): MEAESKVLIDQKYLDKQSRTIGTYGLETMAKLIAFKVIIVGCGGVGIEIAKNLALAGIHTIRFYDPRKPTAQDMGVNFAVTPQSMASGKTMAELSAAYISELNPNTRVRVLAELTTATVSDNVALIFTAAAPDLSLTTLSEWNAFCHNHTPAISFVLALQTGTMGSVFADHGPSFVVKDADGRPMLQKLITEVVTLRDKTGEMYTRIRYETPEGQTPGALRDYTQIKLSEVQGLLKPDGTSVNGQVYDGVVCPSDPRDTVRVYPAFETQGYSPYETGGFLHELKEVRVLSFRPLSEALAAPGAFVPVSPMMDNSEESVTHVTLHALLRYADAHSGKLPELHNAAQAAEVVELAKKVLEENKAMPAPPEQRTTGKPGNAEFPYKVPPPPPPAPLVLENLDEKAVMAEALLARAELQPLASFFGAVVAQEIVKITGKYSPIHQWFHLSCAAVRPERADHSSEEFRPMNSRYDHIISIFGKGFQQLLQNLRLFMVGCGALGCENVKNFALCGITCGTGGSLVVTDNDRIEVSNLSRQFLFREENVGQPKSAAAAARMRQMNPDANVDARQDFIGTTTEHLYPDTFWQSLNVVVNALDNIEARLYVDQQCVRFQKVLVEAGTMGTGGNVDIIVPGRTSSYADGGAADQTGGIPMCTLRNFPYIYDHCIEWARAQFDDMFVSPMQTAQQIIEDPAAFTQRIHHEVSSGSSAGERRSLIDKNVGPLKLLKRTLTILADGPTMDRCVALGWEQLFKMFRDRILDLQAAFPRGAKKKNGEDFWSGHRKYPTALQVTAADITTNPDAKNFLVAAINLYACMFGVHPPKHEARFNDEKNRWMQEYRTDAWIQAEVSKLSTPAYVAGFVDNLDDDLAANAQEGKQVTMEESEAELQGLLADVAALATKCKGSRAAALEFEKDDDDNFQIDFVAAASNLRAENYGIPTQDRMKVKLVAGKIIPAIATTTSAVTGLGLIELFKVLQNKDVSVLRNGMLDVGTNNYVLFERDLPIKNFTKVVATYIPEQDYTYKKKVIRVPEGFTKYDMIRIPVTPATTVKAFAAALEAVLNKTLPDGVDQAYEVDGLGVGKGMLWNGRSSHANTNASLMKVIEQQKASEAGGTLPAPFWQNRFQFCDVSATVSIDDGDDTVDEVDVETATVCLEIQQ
# [3] = molecular target: AMP-activated protein kinase, AMPK (Homo sapiens) (UniProt P54646+O43741+P54619+Q9UGJ0+Q9Y478+Q13131+Q9UGI9); test: AMP-dependent Kinase enzyme assay. An in vitro enzyme assay that detects ADP turnover that is directly proportional to AMPK activity. This uses naive AMPK that is activated during the assay with MK-8722; assay type: functional; settings: 30 µM
# [4] = molecular target: Sialic acid-binding Ig-like lectin 9 (Homo sapiens) (UniProt Q9Y336); test: Hs-Siglec9 ALPHAscreen SOP 20170721; settings: 10 µM
# Chain of Sialic acid-binding Ig-like lectin 9 (Homo sapiens) (Q9Y336 whole entry): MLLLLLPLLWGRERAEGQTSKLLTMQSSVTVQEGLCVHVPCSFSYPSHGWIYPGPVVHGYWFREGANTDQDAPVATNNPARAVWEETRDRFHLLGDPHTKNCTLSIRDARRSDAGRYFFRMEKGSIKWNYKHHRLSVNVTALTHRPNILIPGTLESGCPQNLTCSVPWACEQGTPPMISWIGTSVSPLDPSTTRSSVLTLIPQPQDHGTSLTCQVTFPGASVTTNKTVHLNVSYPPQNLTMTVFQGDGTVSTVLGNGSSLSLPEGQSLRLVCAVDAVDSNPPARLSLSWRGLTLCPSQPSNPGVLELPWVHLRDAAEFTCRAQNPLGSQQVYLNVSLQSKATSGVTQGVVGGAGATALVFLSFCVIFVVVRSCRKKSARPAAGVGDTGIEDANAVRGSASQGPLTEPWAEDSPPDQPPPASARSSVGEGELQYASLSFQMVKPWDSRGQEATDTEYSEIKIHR
# [5] = test system: Trypanosoma cruzi; test: Trypanosoma cruzi phosphomannomutase and mannose-1-phosphate guanylyltransferase assay; assay type: functional; settings: 10 µM
# [6] = molecular target: T2, Arginase-2, mitochondrial (Homo sapiens) (UniProt P78540); test: in vitro enzyme assay to detect the production of urea directly proportional to the activity of Arginase II; assay type: functional; settings: 33.3 µM; note: in the data most compounds retested in dose-response had high values
# T2 sequence (whole entry): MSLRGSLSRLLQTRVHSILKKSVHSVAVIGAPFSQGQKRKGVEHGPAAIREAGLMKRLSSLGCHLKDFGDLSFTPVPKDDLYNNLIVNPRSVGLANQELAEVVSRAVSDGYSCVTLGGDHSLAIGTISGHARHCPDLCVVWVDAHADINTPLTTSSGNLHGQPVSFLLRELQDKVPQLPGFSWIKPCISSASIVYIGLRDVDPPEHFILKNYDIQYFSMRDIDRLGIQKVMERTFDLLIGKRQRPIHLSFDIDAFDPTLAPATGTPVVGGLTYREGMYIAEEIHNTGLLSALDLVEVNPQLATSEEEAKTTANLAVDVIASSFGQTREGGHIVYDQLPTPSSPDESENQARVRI
# [7] = molecular target: T3, Proteasome subunit beta (Trypanosoma cruzi) (UniProt O96673); test: Trypanosoma cruzi proteasome chymotrypsin-like activity (TcProtChymo) assay.; note: in the data most compounds retested in dose-response had high values; assay type: functional; settings: 9.37 µM
# T3 sequence (whole entry): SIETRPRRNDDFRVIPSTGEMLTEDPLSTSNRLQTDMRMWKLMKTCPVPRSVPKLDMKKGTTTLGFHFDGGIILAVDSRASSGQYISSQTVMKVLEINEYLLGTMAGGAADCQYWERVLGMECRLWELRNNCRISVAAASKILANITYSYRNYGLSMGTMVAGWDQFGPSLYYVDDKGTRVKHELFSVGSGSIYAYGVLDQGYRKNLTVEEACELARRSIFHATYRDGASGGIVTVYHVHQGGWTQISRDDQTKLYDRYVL
# [8] = species: Homo sapiens; test: To identify inhibition of the IFN signalling (Jak-Stat) pathway via expression of an eGFP reporter gene under the control of an IFN-stimulated response element (ISRE) containing MxA promoter.; assay type: functional; settings: 30 µM
# [9] = molecular target: T4, Tyrosyl-tRNA synthetase, putative (Trypanosoma cruzi (strain CL Brener)) (UniProt Q4DSP6); test: Trypanosoma cruzi tyrosyl tRNA synthetase (TcYRS) _High Tyrosine SOP; assay type: functional; settings: 30 µM; note: in the data most compounds retested in dose-response had high values
# T4 sequence (whole entry): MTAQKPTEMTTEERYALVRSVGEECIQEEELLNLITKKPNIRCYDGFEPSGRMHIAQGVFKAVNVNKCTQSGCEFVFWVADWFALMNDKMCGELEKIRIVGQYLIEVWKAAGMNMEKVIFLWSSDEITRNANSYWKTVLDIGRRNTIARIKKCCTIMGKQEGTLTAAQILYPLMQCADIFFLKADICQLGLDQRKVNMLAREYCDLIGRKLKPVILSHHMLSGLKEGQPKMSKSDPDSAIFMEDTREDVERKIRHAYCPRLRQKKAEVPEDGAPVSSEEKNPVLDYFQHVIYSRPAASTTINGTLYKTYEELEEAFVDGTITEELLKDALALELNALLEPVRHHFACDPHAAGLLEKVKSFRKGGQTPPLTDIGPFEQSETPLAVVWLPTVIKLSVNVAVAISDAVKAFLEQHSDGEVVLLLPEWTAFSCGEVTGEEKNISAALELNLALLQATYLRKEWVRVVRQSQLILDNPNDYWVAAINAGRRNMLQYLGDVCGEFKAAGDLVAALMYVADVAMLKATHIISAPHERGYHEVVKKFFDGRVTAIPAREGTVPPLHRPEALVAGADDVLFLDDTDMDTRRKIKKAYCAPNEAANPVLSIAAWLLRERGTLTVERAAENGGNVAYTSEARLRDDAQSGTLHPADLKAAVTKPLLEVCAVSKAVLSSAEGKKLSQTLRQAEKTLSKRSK
# [10] = molecular target: T4, Tyrosyl-tRNA synthetase, putative (Trypanosoma cruzi (strain CL Brener)); test: Trypanosoma cruzi tyrosyl tRNA synthetase (TcYRS) SOP; assay type: functional; settings: 30 µM
# [11] = molecular target: Chromo domain-containing protein 1 (Saccharomyces cerevisiae (strain ATCC 204508 / S288c) (Baker's yeast)) (UniProt P32657); test: ScCHD-1 Enzyme Inhibition Assay; assay type: functional; settings: 30 µM; note: in the data most compounds retested in dose-response had high values
# Chain of Chromo domain-containing protein 1 (Saccharomyces cerevisiae (strain ATCC 204508 / S288c) (Baker's yeast)) (P32657 whole entry, the tested form may be a part): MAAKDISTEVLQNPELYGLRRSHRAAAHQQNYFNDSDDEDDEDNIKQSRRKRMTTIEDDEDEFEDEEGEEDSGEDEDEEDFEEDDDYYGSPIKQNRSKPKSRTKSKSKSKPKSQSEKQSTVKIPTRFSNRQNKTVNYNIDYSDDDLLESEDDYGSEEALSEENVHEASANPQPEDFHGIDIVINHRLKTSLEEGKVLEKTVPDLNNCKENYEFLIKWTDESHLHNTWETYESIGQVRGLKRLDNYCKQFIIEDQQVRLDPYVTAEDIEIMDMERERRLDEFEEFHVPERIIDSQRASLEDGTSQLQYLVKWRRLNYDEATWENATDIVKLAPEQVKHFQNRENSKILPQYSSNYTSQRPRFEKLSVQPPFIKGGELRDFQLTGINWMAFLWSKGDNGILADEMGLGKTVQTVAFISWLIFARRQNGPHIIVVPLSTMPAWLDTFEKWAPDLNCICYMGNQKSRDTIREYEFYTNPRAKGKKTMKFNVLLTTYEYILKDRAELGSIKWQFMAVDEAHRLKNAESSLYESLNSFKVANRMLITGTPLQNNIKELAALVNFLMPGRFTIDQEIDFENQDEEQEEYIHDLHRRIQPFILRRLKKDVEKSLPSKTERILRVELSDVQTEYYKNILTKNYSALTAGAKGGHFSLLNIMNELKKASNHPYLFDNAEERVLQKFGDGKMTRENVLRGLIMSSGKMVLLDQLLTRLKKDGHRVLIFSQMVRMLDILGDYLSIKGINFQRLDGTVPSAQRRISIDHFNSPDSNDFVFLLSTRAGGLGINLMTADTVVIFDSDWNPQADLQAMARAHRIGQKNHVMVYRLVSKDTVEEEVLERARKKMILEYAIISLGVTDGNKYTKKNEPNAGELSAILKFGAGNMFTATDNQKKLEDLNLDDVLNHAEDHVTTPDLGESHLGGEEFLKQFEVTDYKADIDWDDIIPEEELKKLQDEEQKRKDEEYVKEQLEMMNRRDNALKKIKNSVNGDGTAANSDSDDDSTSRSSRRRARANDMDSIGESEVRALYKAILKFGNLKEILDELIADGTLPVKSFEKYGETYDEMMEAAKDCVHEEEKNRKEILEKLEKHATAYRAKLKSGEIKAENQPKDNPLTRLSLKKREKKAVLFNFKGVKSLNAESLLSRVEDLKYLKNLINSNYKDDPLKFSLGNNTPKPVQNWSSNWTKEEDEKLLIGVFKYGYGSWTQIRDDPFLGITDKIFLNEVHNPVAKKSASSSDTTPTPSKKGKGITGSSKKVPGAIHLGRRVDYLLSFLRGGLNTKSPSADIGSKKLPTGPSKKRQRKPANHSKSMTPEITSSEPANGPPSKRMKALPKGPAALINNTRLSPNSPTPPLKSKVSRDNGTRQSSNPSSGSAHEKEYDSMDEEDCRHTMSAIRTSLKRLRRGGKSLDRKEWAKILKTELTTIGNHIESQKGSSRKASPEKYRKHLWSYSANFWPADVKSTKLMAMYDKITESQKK
SMILES,Percent Effect [1],Percent Effect [2],Percent Effect [3],Percent Effect [4],Percent Effect [5],Percent Effect [6],Percent Effect [7],Percent Effect [8],Percent Effect [9],Percent Effect [10],Percent Effect [11]
CCOCCN1CCn2c(C)nnc2C1,2.73%,19%,2.63%,-1.98%,-5.03%,-3.23%,13.9%,11.9%,4.17%,12.7%,-27.4%
NC(=O)NCC(=O)N1C[C@H]2CC[C@@H]1CN(Cc1ccccc1)C2,-4.49%,5.48%,6.44%,-9.32%,-0.979%,-6.82%,11.4%,-13.6%,6.45%,7.5%,-5.72%
O=C(C(CNCc1ccncc1)c1ccccc1)N1CCOCC1 (configuration not stated),0.622%,5.2%,0.193%,1.44%,-6.59%,-8.28%,18.3%,17.2%,3.23%,11.1%,-2.54%
NC(=O)CC1CCN(C(=O)CCOc2ccc(Cl)cc2)CC1,-3.65%,10.5%,2.65%,4.69%,0.752%,-4.6%,8.19%,1.27%,6.37%,12.2%,-8.66%
CCc1nnc2n1CCN(Cc1ccc(C(=O)N3CCCC3)cc1)C2,-2.96%,13.5%,2.51%,-7.2%,-2.69%,-4.25%,12.8%,17.1%,6.93%,15.8%,-4.5%
CCNC(=O)C1CCN(Cc2csc(-c3ccc(C)o3)n2)CC1,-0.895%,11.4%,2.01%,2.17%,2.97%,1.5%,14.1%,27.6%,7.29%,20.2%,-26.4%
O=C(N[C@@H]1CN(Cc2cccs2)[C@@H]2CCCO[C@@H]21)C1CC1,2.58%,8%,2.54%,23.2%,-7.34%,-53.6%,13.3%,1.32%,2.08%,20%,-6.29%
CC(C)c1cccc(CSc2nnc(CN3CCCC3=O)o2)n1,2.49%,-2.67%,-1.77%,-1.76%,-0.0974%,5.21%,-0.174%,-2.67%,1.64%,1.24%,0.138%
CCC(CNC(=O)c1ccc(Br)o1)N1CCc2ccccc2C1 (configuration not stated),-2.45%,-2.7%,-0.754%,2.18%,2.51%,-2.38%,10.9%,11.9%,0.529%,-4.88%,-2.21%
CC(=O)N1CC(=O)N(c2cnn(C)c2)CC12CCN(CC1CC1)C2 (configuration not stated),-2.91%,0%,1.91%,0.306%,-3.52%,1.67%,0.423%,-7.14%,4.95%,1.22%,-0.193%
N#Cc1ccccc1OCCN1CCCC1Cn1cccn1 (configuration not stated),-0.713%,-5.41%,-5.48%,8.98%,5.75%,-3.61%,-5.22%,-12.9%,2.46%,11.1%,-5.36%
O=C1NCC[C@]12CN(Cc1ccoc1)C[C@H]2c1ccccc1,4.22%,15.6%,11.9%,-15.6%,-8.38%,1.94%,13.8%,11%,4.23%,6.41%,-8.29%
Cc1nsc(C(=O)N2CCc3ccccc3C2)n1,-7.16%,13%,-4.33%,-9.01%,4.44%,-1.94%,5.22%,3.35%,3.17%,8.97%,-9.64%
CC(NCC1=Cc2cc(Cl)ccc2OC1)c1nnc2n1CCCC2 (configuration not stated),-3.07%,-2.7%,3.91%,2.75%,-0.195%,1.67%,9.38%,-10.3%,4.95%,1.22%,-3.29%
CC(NC(=O)N1CCCN(Cc2cccs2)CC1)c1cccnc1 (configuration not stated),-0.761%,18.4%,-1.54%,-0.0672%,5.64%,10.3%,8.02%,-11.5%,5.39%,21.9%,-12%
CN(Cc1cncnc1)Cc1cn2c(n1)CN(C1CCOC1)CC2 (configuration not stated),-2.37%,5.33%,-0.62%,5.52%,-2.51%,-21.7%,8.38%,8.32%,5.21%,12.5%,-5.82%
O=C1CCc2cc(-c3csc(CCN4CCCC4=O)n3)ccc2N1,-2.58%,20.8%,4.11%,2.39%,0.936%,-4.98%,5.41%,22.8%,15.5%,19.5%,-7.82%
